High-throughput results from PubChem.
Pf growth 48h – inhibits P. falciparum growth in the first generation, 48 h. P. falciparum luciferase growth in erythrocytes, 48 h. Potency, µM (top dose mostly 28.7 µM), inactives show top-dose activity change, negative = inhibition, actives largely listed as inhibitors. 5.9% of 310,000 active; further: potency means the concentration at half of the fitted maximal effect; on the % scale 0 is the no-effect control and ±100 the full control effect
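Parasite viability was followed by luminescence of a genomically integrated firefly luciferase. Cultures held 0.1% parasitemia at 2% hematocrit (final), incubated under 5% CO2 at 37 C.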
Lassa entry inh – Lassa virus entry inhibition. Lassa virus pseudotype entry inhibition, cell reporter. Potency, µM (doses to about 37.9 µM), inactives show at the top dose activity change, negative = inhibition, hits mostly inhibitors. 1.2% of 300,000 active; calls by dose curve; tested in HEK293 cells; further: potency means the concentration at half of the fitted maximal effect; on the % scale 0 is the no-effect control and ±100 the full control effect; nearly all actives have a fitted effect of over 50% in size
Pf growth 96h – inhibits malaria parasite growth, 96 h | P. falciparum luciferase reporter growth, 96 h | Potency, µM (top dose mostly 28.7 µM), for the others: at the highest dose activity change, negative = inhibition, actives largely listed as inhibitors | 6.9% of 320,000 active; further: potency means the concentration at half of the fitted maximal effect; on the % scale 0 is the no-effect control and ±100 the full control effect
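Plates of compound plus infected erythrocytes (2% hematocrit, 0.05% parasitemia final) incubate 96 hours, 37 C, 5% CO2. Detection reagent added; reduced luminescence from the parasites' luciferase reporter flags inhibition.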
CHX counter – counter-screen for Shiga toxin inhibitors: cycloheximide protein synthesis inhibition. cell reporter, cycloheximide protein synthesis inhibition counterscreen. max response, %. 12% of 300,000 active. AID 2314; in the data active means max response mostly above about 13%, no sharp cut-off; inactive means mostly below about 14%; further: read at 38.3 µM for the half of the compounds with a filed dose; 0% is about no effect
Shiga toxin inh – Shiga toxin inhibition; 9.2% of 290,000 active; Vero cells, Shiga toxin protein synthesis inhibition reporter; inhibition, % at 38.7 µM; in the data active means inhibition mostly above about 28%, no sharp cut-off; inactive means mostly below about 43%; further: 0% is about no effect
Marburg entry inh – inhibitors of Marburg virus binding or cell entry | Marburg virus pseudotyped entry inhibition, cell reporter | 1.8% of 300,000 active | Potency, µM (highest dose often 37.8 µM), inactives show top-dose activity change, negative = inhibition, actives largely listed as inhibitors; calls by dose curve; tested in HEK293 cells; further: potency means the concentration at half of the fitted maximal effect; on the % scale 0 is the no-effect control and ±100 the full control effect
Starred values were filed as active, the others as inactive; ? = inconclusive; . = no result given; [ ] = remark or other dose. Compounds with a hit are over-represented: about 19% of the library has one in this group of screens. Unless noted, the call rests on the fitted dose curve; in most records, active means well fitted inhibition curve with a large enough effect; inconclusive means small, poorly fitted or top-dose-only effect, or another doubt; inactive means no such curve, though single readings can be large or run the other way.

SMILES | Pf growth 48h | Lassa entry inh | Pf growth 96h | CHX counter | Shiga toxin inh | Marburg entry inh
CCOc1ccc(NC(=O)Nc2cc(-c3ccccc3)sc2C(=O)OC)cc1 | ? | ? | ? | 5 | 3 | 6%
CCn1cc([N+](=O)[O-])c(C(=O)N2N=C(c3ccc4ccccc4c3)CC2c2cc(Br)ccc2O)n1 (centres undefined) | 3.3µM* | ? | ? | -1 | 1 | ?
O=C(O)c1ccc(N=N/C(=N\Nc2ccc(C(=O)O)cc2)c2ccccc2)cc1 | 84% | . | 212% | . | . | .
COc1ccc(NS(=O)(=O)c2cc(NC(=O)Cc3cccs3)ccc2C)cc1 | -13% | 1.8µM* | -11% | 0 | 6 | ?
O=C(O)c1ccccc1Nc1cc(Cl)cc(Cl)c1 | . | . | . | -2 | -1 | .
COc1ccc(CNC(=O)c2ccc(-c3nc(CS(=O)c4ccc(C)cc4)c(C)o3)cc2)cc1 (centres undefined) | . | -19%[46.1 µM] | . | . | . | .
CCCCCn1c(-c2ccc(OC)c(OC)c2)nc2ccccc21 | . | -30%[46.1 µM] | . | . | . | ?
Cc1cccc(NC(=O)CSCc2cc(=O)n3ccsc3n2)c1C | -5% | . | -2% | 2 | -7 | .
O=C(Nc1cccn2ncnc12)c1ccc(Cl)cc1 | 42% | ? | 3% | 12 | 45 | ?
COCCn1c(SCC(=O)N2CCCCC2)nc2ccccc2c1=O | ? | 3% | ? | 5 | -11 | 3%
Cc1cc(/C=N/n2c(COc3ccccc3C)nc3ccccc3c2=O)c(O)c([N+](=O)[O-])c1 | 3.3µM* | . | ? | 62* | 57* | 1%
CC(=O)Nc1c(C(=O)O)oc2ccc(Cl)cc12 | -3% | 0% | 2.6µM* | -1 | -10 | 23%
COCCCNC(=O)c1c(N)n(/N=C/c2cccnc2)c2nc3ccccc3nc12 | ? | -9% | 63%[5.75 µM] | -1 | 33 | ?
COc1ccccc1C(CC(=O)Nc1nccs1)c1ccco1 (centres undefined) | 2.9µM* | -4% | 6.6µM* | 1 | -3 | -18%
CC(=O)Nc1cccc(NS(=O)(=O)c2c(C)noc2C)c1 | . | 6% | . | . | . | 8%
CCn1cc(C(=O)N2CC(C)CC(C)C2)c(=O)c2cc(S(=O)(=O)N(C)C)ccc21 (centres undefined) | 16% | . | 4% | -3 | -2 | .
COc1ccc(CCNS(=O)(=O)c2c(C)nc3sccn3c2=O)cc1OC | . | 1%[46.1 µM] | . | . | . | .
C/C(=C\c1ccccc1)C(=O)Nc1nc2ccc([N+](=O)[O-])cc2s1 | 53% | 15% | 1% | 19* | -5 | 10%
COc1cc(C(=O)ON=C2C3CC4CC(C3)CC2C4)cc(OC)c1OC | 1.2µM* | . | 1.5µM* | -4 | -6 | .
O=C(NCCCN1CCC(Cc2ccccc2)CC1)C1CCN(S(=O)(=O)N2CCC3(CC2)OCCO3)CC1 | ? | 5% | -4% | 35* | 128 | -1%
Cc1cccc(NC(=S)N2CCOCC2)c1C | 1% | 4% | 11% | -2 | 0 | -2%
CCOC(=O)c1cnn(-c2ccc(F)cc2)c1N | 29% | 17% | 36% | 5 | -3 | 2%
CCOC(=O)N1CCN(C(=O)COc2cc(=O)n(CC)c3ccccc23)CC1 | -12% | 7% | 36% | -3 | -29 | 17%
CC(C)(C)NC(=O)CSc1ncnc2c1cnn2-c1ccccc1 | ? | . | 0% | 30* | 32 | .
COC(=O)CNC(c1ccccc1)c1cc(C)ccc1NC(=O)c1cccc(Cl)c1 (centres undefined) | ? | ? | 13µM* | -3 | -11 | ?
SMILES | Pf growth 48h | Lassa entry inh | Pf growth 96h | CHX counter | Shiga toxin inh | Marburg entry inh
O=C(CSc1nc2ccccc2c(=O)n1CCCN1CCOCC1)NC12CC3CC(CC(C3)C1)C2 | 10µM* | . | ? | -6 | -16 | .
CC(C)NS(=O)(=O)c1ccc(OCC(=O)N2CCCC2)cc1 | -18% | 4% | ? | -1 | 9 | 9%
C[C@]12C=CC(=O)C=C1CC[C@@H]1[C@@H]2[C@@H](O)C[C@@]2(C)[C@H]1CC[C@]2(O)C(=O)COC(=O)CCC(=O)NCCc1ccc(O)cc1 | ? | . | -26% | 6 | 13 | .
COc1c2ccccc2c(OC)c2ccccc12 | 3% | 15%[46.1 µM] | 15µM* | 8 | 22 | 4%[46.1 µM]
Cc1cccc(Nc2nnc(SCc3cn4ccsc4n3)s2)c1 | 9.3µM* | 12% | 5.9µM* | 20* | 22 | 1%
O=C1C=C(c2cccc(Br)c2)C[C@@H](c2ccc3c(c2)OCO3)C1 | 4.7µM* | . | ? | . | . | .
C=C1CCC2[C@](C)(CO)[C@H](O)CC[C@@]2(C)[C@@H]1/C=C/C1=CCOC1=O (some centres undefined) | 1% | . | 1% | . | . | .
COc1cccc(CSc2nc3ccncc3[nH]2)c1 | 58% | ? | -6% | 41* | 50* | ?
O=C(Nc1ncc2c(n1)-c1ccccc1CC2)c1ccccc1 | 31% | -6% | 49% | 20* | 63* | -1%
O=C(O)CNc1ccc(S(=O)(=O)C(F)(F)F)cc1[N+](=O)[O-] | 21% | -6% | -10% | -1 | 23 | 23%[46.1 µM]
O=C(Cc1ccc(S(=O)(=O)N2CCOCC2)s1)Nc1ccccc1N1CCCC1 | -21% | -17% | ? | -3 | -3 | ?
Cc1cccc(NC(=O)N2CCCc3ccccc32)c1C | 22% | -2%[46.1 µM] | 8% | 36* | 46 | ?
COc1ccc(/C=N/Nc2ccccn2)cc1O | 261% | ? | 189% | 46* | 70* | -15%[46.1 µM]
CCOC(=O)CSC(=S)NC(=O)c1ccc(OC)cc1 | 14% | 5% | 22% | 2 | 12 | -2%
CCc1ccccc1N1C(=O)CN(Cc2cc(OC)c(OC)c(OC)c2)C1=S | 5.2µM* | ? | ? | -4 | -7 | ?
Cc1nc(N=Nc2cc([N+](=O)[O-])ccc2Cl)c(COP(=O)(O)O)c(C=O)c1O | . | . | . | -11 | -11 | .
COc1ccc(NC(=O)/C(=C\c2ccc(OC)c(OC)c2)NC(=O)c2ccco2)cc1 | ? | . | 50% | 2 | -18 | .
Nn1c(SCc2ccccc2F)nnc1-c1cccnc1 | 112% | . | 124% | 40* | 75* | .
c1ccc2c(c1)N1CCN=C1N2CCN1CCCCC1 | ? | -2% | 8% | -5 | 7 | ?
Cc1ccccc1COc1cccc(/C=N/NC(=O)c2nnn(-c3nonc3N)c2C)c1 | ? | . | 1% | 1 | -5 | .
O=C(NC(=S)NCCCN1CCOCC1)c1cccc2ccccc12 | ? | ? | 6.6µM* | 4 | 3 | 6%[46.1 µM]
O=c1[nH]c(COc2ccc(Br)cc2Cl)nc2ccccc12 | 31% | 1%[46.1 µM] | -18% | 37* | 104* | 3%[46.1 µM]
COc1ccc(-c2ccc3c(c2)S(=O)(=O)c2cccc(C(=O)NC[C@@H]4CCCO4)c2C3=O)cc1OC | 13µM* | . | ? | . | . | .
CCOC(=O)c1sc2cccc(Cl)c2c1N | -1% | 20% | 20% | 3 | 14 | -3%
Cc1cccn2c(=O)c(/C=C(\C#N)S(=O)(=O)c3ccccc3)c(N3CCN(Cc4ccccc4)CC3)nc12 | ? | . | 15µM* | 1 | 15 | .
